High-throughput results as filed in PubChem BioAssay.
In the library only some 11% were active in any assay of this set; here they are far more common.
ALDH1A1 block: qHTS Assay for Inhibitors of Aldehyde Dehydrogenase 1 (ALDH1A1); AID 1030, 2008; Potency, µM (top dose mostly 75.3 µM), hits mostly inhibitors; Purified ALDH1A1, NADH fluorescence, propionaldehyde substrate; 220,000 compounds, 7.3% hits
Target sequence (P00352 whole entry, looked up): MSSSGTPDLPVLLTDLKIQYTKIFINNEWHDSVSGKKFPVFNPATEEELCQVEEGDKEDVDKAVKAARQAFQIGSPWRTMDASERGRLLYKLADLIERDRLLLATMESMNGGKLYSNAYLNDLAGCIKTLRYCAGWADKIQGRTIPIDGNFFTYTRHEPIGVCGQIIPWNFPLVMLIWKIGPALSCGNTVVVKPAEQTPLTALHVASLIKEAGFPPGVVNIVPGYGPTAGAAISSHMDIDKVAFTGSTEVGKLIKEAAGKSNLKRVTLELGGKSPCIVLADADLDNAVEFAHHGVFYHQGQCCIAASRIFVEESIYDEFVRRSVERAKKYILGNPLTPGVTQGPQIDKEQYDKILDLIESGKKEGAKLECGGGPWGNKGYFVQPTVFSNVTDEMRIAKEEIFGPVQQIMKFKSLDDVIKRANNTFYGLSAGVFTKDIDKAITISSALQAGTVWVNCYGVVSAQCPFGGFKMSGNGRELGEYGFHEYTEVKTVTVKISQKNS
IMPase Li cell: qHTS Assay for Identifying the Cell-Membrane Permeable IMPase Inhibitors: Potentiation with Lithium; CHO-M1 cells, IP1 TR-FRET (IP-One), carbachol + lithium; Potency, µM (top dose mostly 59.4 µM), most hits filed as inhibitors; 210,000 compounds, 0.35% hits; active = well fitted curve in the direction sought with a large enough effect; inconclusive = small, poorly fitted or top-dose-only effect, or another doubt; inactive = no such curve, though single readings can be large; an effect the other way counts as inactive or inconclusive;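 note: IP1 builds up when IMPase is blocked and the TR-FRET signal falls; nearly all actives have a fitted effect of over 50% in size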
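Readout is a homogeneous TR-FRET IP1 immunoassay (Ex 320, Em 665 and 620), where raised cytosolic IP1 lowers signal. Cells were CHO-M1 treated 30 min at 37C with test compounds plus a little lithium; AC50 values came from Hill-equation fitting.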
HPGD block: qHTS Assay for Inhibitors of HPGD (15-Hydroxyprostaglandin Dehydrogenase). 15-hydroxyprostaglandin dehydrogenase [NAD(+)] (Homo sapiens), P15428. purified HPGD, NADH fluorescence kinetic, PGE2 substrate. Potency, µM, usual class: inhibitors. 150,000 compounds, 4.3% hits. AID 894, 2007
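20 nM HPGD preincubated 15 min at room temperature with compound in 50 mM Tris-HCl pH 8, 0.01% Tween 20. Started with 1 mM NAD+ and 30 uM prostaglandin E2; NADH fluorescence (360/450 nm) read 5 times over 30-s intervals, last minus first.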
PNC inhibitor: High Content Assay for Compounds that inhibit the Assembly of the Perinucleolar Compartment; PC3M PTB-GFP, PNC prevalence imaging, 16 h; hits give low values; activity change (PNC), negative = inhibition, % at 10 µM; 140,000 compounds, 3.1% hits; AID 2417, 2010;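 active = readout at or below -70, meaning at least 70% loss of cells showing the perinucleolar compartment, a nuclear body marking cancer cells; inconclusive = readout between -30 and a set limit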
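PC3M cells stably expressing PTB-GFP, 750–1000 cells/well, treated 16 h at 37 °C with compound (23 nl of library stock), in duplicate. After paraformaldehyde fixation and Hoechst stain, imaged at 20x; PNC prevalence scored by image analysis.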
IMPase cell inh: qHTS Assay for Identifying the Cell-Membrane Permeable IMPase Inhibitors | Inositol monophosphatase 1 (Rattus norvegicus), P97697 | CHO-M1 cells, IP1 accumulation, HTRF TR-FRET ratio | inhibition (IP1 accumulation), % at 46.1 µM | 120,000 tested, under 10 active; active = well fitted curve in the direction sought with a large enough effect in the signal ratio, not every such curve was filed as active; inconclusive = small, poorly fitted or top-dose-only effect, or a change in a side signal; inactive = no such curve, though single readings can be large or run the other way; the % refers to the signal ratio;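 note: cells stimulated with carbachol in lithium chloride buffer; higher means more IMPase inhibition seen as more IP1 and lower FRET ratio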
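CHO-M1 cells (CHO stably expressing M1 receptor), compound up to 46 uM final, stimulated with carbachol (50 uM as added) in buffer with 50mM LiCl, pH 7.4, 30 min at 37C. Cytosolic IP1 read by TR-FRET; AC50 from Hill fits.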
NPSR antag: qHTS Assay for Antagonists of the Neuropeptide S Receptor: cAMP Signal Transduction; 220,000 compounds, 1% hits; AID 1461, 2008; CHO-NPSR cells, cAMP TR-FRET, antagonist mode; Potency, µM (doses to about 38.3 µM), most hits filed as inhibitors; Q6W5P4; active = well fitted curve in the direction sought with a large enough effect; inconclusive = small, poorly fitted or top-dose-only effect, or another doubt; inactive = no such curve, though single readings can be large; an effect the other way counts as inactive or inconclusive; note: nearly all actives have a fitted effect of over 50% in size
Numbers stand for hits; – = inactive; ? = inconclusive; · = no result given; ! = a repeat was not active; [ ] = remark or other dose. Unless noted, calls come from the whole dose curve; as a rule, active = well fitted inhibition curve with a large enough effect (not every such curve was filed as active); inconclusive = small, poorly fitted or top-dose-only effect, or another doubt; inactive = no such curve, though single readings can be large or run the other way.

SMILES	ALDH1A1 block	IMPase Li cell	HPGD block	PNC inhibitor	IMPase cell inh	NPSR antag
CC1(C)CC(=O)c2cc(N=C/C(C(=O)c3ccccc3)=C(\O)c3ccccc3)c(=O)oc2C1	?	–	·	·	·	–
COc1ccc(NC(=O)C2CCCO2)cc1 (configuration not stated)	–	–	25µM	?	–	–
Cc1nn(-c2ccccc2)c(Cl)c1C(=O)N1CCN(c2ncnc3c2cnn3-c2ccccc2)CC1	14µM	–	?	–	–	?
Cc1ccc(-n2c(SCC(=O)NC3CCS(=O)(=O)C3)nc3ccccc3c2=O)cc1 (configuration not stated)	–	–	·	·	·	–
Cc1ccc(NC(=O)CSC2=C(C#N)C(c3ccc4c(c3)OCO4)C3=C(CCCC3=O)N2)c(C)c1 (configuration not stated)	14µM	–	?	–	?	?
O=C(NC(=S)Nc1ccc(Oc2ccc(Cl)cc2)cc1)c1ccccc1	8.9µM	–	–	–	–	?
Cc1ccc(-n2[nH]c(C)c(C=Nc3ccc4[nH]c(=O)[nH]c4c3)c2=O)cc1	–	–	–	–	·	–
O=C(c1ccc(-n2cccc2)cc1)N1CCN(Cc2ccccc2)CC1	–	–	–	–	–	–
Cc1ccc(NC(=O)C2CCN(C(=O)c3ccccc3C)CC2)cc1	–	–	–	–	·	–
C1CCC(c2nn3c(-c4n[nH]c5c4CCC5)nnc3s2)CC1	?	·	·	?	–	–
Cn1c(=O)[nH]c(=O)c2c1nc(Br)n2Cc1ccccc1F	?	–	–	–	–	–
COc1ccc(S(=O)(=O)NCCSC(C)(C)C)c(Cl)c1Cl	2.38µM	–	?	–	–	–
COc1cccc(N=C2SC(CC(=O)Nc3ccccc3)C(=O)N2Cc2ccccn2)c1 (configuration not stated)	8.9µM	–	·	·	·	–
CCCNC(=O)N(C)c1nncnc1C(=O)NC	–	–	–	-100	–	–
CCOC(=O)N1CCN(C2CC(=O)N(c3ccccc3)C2=O)CC1 (configuration not stated)	–	–	–	–	–	–
CCCCC1=CC2=C(c3ccco3)C(=O)C(C)(OC(=O)c3ccc(OC)cc3)C(=O)C2=CN1Cc1ccc(OC)cc1 (configuration not stated)	–[13.5 µM]	–	–	·	·	–
O=C(NCc1cccs1)[C@@H]1CSC2c3ccccc3C(=O)N21 (some centres not stated)	–	–	–	–	–	–
CN(C)S(=O)(=O)c1cccc(-c2cn3cc(Cl)ccc3n2)c1	?	–	?	-83.1	–	–
O=c1cc(Nc2ccc3c(c2)OCCO3)[nH]c(=O)n1C1CCCCC1	1µM	–	–	–	–	–
Cc1ccccc1OCC(=O)NC(=S)Nc1ccc2c3c(cccc13)CC2	–	–	–	–	–	–
CCC(=O)Nc1ccc(S(=O)(=O)NCc2ccco2)cc1	–	–	–	–	–	–
COc1cccc(Nc2nnc(SCc3cc([N+](=O)[O-])cc4c3OCOC4)s2)c1	–	–	–	–	–	–
CSCSC1=C(C#N)C(c2ccc(Cl)cc2)C(C(C)=O)=C(C)N1 (configuration not stated)	8.9µM	–	32µM	–	–	–
O=C(NC1CCCC1)c1csc2c1CCCC2	?	–	15.8µM	–	–	–
CCCN(CCC)C(=O)CSc1nc2n[nH]c(C)c2c(=N)n1-c1ccc(OC)cc1	?	–	–	?	–	?
SMILES	ALDH1A1 block	IMPase Li cell	HPGD block	PNC inhibitor	IMPase cell inh	NPSR antag
Cc1ccccc1NC(=S)NCCc1ccccc1	?	–	25µM	?	·	–
CCCC(=O)NCn1nnc(-c2ccc(Cl)cc2)n1	–	–	·	·	·	–
CC1CCN(c2c(NCC3CCC(C(=O)N4CCc5ccccc5C4)CC3)c(=O)c2=O)CC1 (configuration not stated)	–	–	2.5µM	–	–	–
CCN(CC)S(=O)(=O)c1ccc2oc(SCC3CN=C(c4ccc(OC)cc4)S3)nc2c1 (configuration not stated)	22µM	–	14µM	–	–	–
CCc1ccc(NC(=O)CSCCO)cc1	–	–	20µM	–	·	–
COC1=C(Nc2ccc(C)cc2)C(=O)c2ccccc2C1=O	5.01µM	–	11.2µM	–	·	–
CCCCC(=O)NC(=S)Nc1c(C)cc(Br)cc1C	11µM	–	?	–	·	–
O=C(CCSc1ccc(Cl)cc1)N1CCCCCC1	–	–	10µM	–	–	–
Cc1cc(C)c2cc(CN(Cc3ccc4c(c3)OCO4)Cc3nnnn3Cc3ccco3)c(=O)[nH]c2c1	4.5µM	–	–	–	–	?
